# Only a selection was taken, and the strongest signals are over-represented in it overall.
# B1: AT5G24760(45) (Arabidopsis thaliana), Q8LEB2 (protein)
# chain: MSASSSSFEQPQVITCNAAVAWRAGEPLVMEEVEVSPPQPLEIRIKVVCTSLCRSDLSAWESQSLLPRIFGHEAAGIVESIGEGVTEFEKGDHVLAVFTGECGSCRHCISGKSNMCQVLGMERKGLMHSDQKTRFSIKGKPVYHYCAVSSFSEYTVVHSGCAVKVDPLAPLHKICLLSCGVAAGLGAAWNVADVQKGSSVVIFGLGTVGLSVAQGAKLRGAAQILGVDINPAKAEQAKTFGVTDFINSNDLSEPIPQVIKRMTGGGADFSFECVGDTGIATTALQSCSDGWGMTVTLGVPKAKPEVSAHYGLFLSGKSLKGTLFGGWKPKSDLPSLIDKYMNKEIMIDEFITHNLSFDEINKAFVLMREGKCLRCVLHMPK
# How the values were obtained:
# Assay in all cases: glycan array binding signal (z-score within array); higher = stronger binding
# Settings in all cases: glycan notation: IUPAC condensed, linker removed
# [1] = target: Fuc(a1-2)Gal(b1-3)GalNAc(b1-3)Gal(a1-4)Gal(b1-4)Glc
# How it was run: (§1)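 Arrays were curated from the Consortium for Functional Glycomics database, 3228 in total, and kept only where the protein sequence was available. Binding is expressed as a within-array Z-score. This score was averaged across arrays of the same protein sequence at different concentrations or buffers and across linkers, and negative values can be read as non-binding.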
# [2] = target: Fuc(a1-2)Gal(b1-4)GlcNAc(b1-3)[Fuc(a1-3)[Gal(b1-4)]GlcNAc(b1-6)]Gal(b1-4)Glc
# How it was run: as §1
# [3] = target: Fuc(a1-2)Gal(b1-4)[Fuc(a1-3)]GlcNAc(b1-2)Man(a1-3)[Fuc(a1-2)Gal(b1-4)[Fuc(a1-3)]GlcNAc(b1-2)Man(a1-6)]Man(b1-4)GlcNAc(b1-4)[Fuc(a1-6)]GlcNAc
# How it was run: as §1
# [4] = target: Fuc(a1-2)Gal(b1-4)[Fuc(a1-3)]GlcNAc(b1-3)GalNAc
# How it was run: as §1
# Fuc(a1-2)[Gal(a1-3)]Gal = target: Fuc(a1-2)[Gal(a1-3)]Gal
# How it was run: as §1
# [5] = target: Fuc(a1-2)[Gal(a1-3)]Gal(b1-3)GlcNAc
# How it was run: as §1
# [6] = target: Fuc(a1-2)[Gal(a1-3)]Gal(b1-4)GlcNAc(b1-3)[Fuc(a1-2)[Gal(a1-3)]Gal(b1-4)GlcNAc(b1-6)]GalNAc
# How it was run: as §1
# [7] = target: Fuc(a1-2)[GalNAc(a1-3)]Gal(b1-3)GlcNAc(b1-3)GalNAc
# How it was run: as §1
# [8] = target: Fuc(a1-2)[GalNAc(a1-3)]Gal(b1-4)GlcNAc(b1-2)Man
# How it was run: as §1
# [9] = target: Fuc(a1-2)[GalNAc(a1-3)]Gal(b1-4)[Fuc(a1-3)]GlcNAc(b1-3)GalNAc
# How it was run: as §1
# [10] = target: Fuc(a1-3)[GalNAc(b1-4)]GlcNAc
# How it was run: as §1
# Fuc(a1-4)GlcNAc = target: Fuc(a1-4)GlcNAc
# How it was run: as §1
# Gal(a1-3)Gal = target: Gal(a1-3)Gal
# How it was run: as §1
# Gal(a1-3)Gal(b1-3)GlcNAc = target: Gal(a1-3)Gal(b1-3)GlcNAc
# How it was run: as §1
# [11] = target: Gal(a1-3)[Gal(a1-4)]Gal(b1-4)GlcNAc
# How it was run: as §1
# Gal(b1-3)GalNAc = target: Gal(b1-3)GalNAc
# How it was run: as §1
# [12] = target: Gal(b1-3)GlcNAc(b1-3)Gal(b1-4)GlcNAc
# How it was run: as §1
# [13] = target: Gal(b1-4)GlcNAc(b1-2)[Gal(b1-4)GlcNAc(b1-6)]Man(a1-6)[GlcNAc(b1-4)][Gal(b1-4)GlcNAc(b1-2)Man(a1-3)]Man(b1-4)GlcNAc(b1-4)GlcNAc
# How it was run: as §1
# [14] = target: Gal(b1-4)GlcNAc(b1-3)Gal(b1-4)GlcNAc(b1-3)Gal(b1-4)GlcNAc(b1-3)Gal(b1-4)GlcNAc(b1-2)[Gal(b1-4)GlcNAc(b1-3)Gal(b1-4)GlcNAc(b1-3)Gal(b1-4)GlcNAc(b1-3)Gal(b1-4)GlcNAc(b1-6)]Man(a1-6)[Gal(b1-4)GlcNAc(b1-3)Gal(b1-4)GlcNAc(b1-3)Gal(b1-4)GlcNAc(b1-3)Gal(b1-4)GlcNAc(b1-2)Man(a1-3)]Man(b1-4)GlcNAc(b1-4)[Fuc(a1-6)]GlcNAc
# How it was run: as §1
# [15] = target: Gal(b1-4)GlcNAc(b1-3)Gal(b1-4)GlcNAc(b1-3)Gal(b1-4)GlcNAc(b1-3)Gal(b1-4)GlcNAc(b1-3)Gal(b1-4)GlcNAc(b1-3)Gal(b1-4)GlcNAc(b1-2)Man(a1-3)[Gal(b1-4)GlcNAc(b1-3)Gal(b1-4)GlcNAc(b1-3)Gal(b1-4)GlcNAc(b1-3)Gal(b1-4)GlcNAc(b1-3)Gal(b1-4)GlcNAc(b1-3)Gal(b1-4)GlcNAc(b1-2)Man(a1-6)]Man(b1-4)GlcNAc(b1-4)GlcNAc
# How it was run: as §1
# [16] = target: Gal(b1-4)GlcNAc(b1-6)GalNAc
# How it was run: as §1
# [17] = target: Gal(b1-4)GlcNAc(b1-6)[Gal(b1-3)]GalNAc
# How it was run: as §1
# [18] = target: Gal3S(b1-3)[Fuc(a1-4)]GlcNAc
# How it was run: as §1
# [19] = target: Gal3S(b1-4)[Fuc(a1-3)]Glc6S
# How it was run: as §1
# [20] = target: GalNAc(b1-3)Gal(a1-4)Gal(b1-4)GlcNAc(b1-3)Gal(b1-4)Glc
# How it was run: as §1
# [21] = target: GalNAc(b1-3)Gal(a1-6)Gal(b1-4)Glc
# How it was run: as §1
# GalNAc(b1-3)GlcNAc = target: GalNAc(b1-3)GlcNAc
# How it was run: as §1
# GalNAc(b1-4)GlcNAc = target: GalNAc(b1-4)GlcNAc
# How it was run: as §1
# [22] = target: GlcNAc(b1-2)Gal(b1-3)GalNAc
# How it was run: as §1
# [23] = target: GlcNAc(b1-2)[GlcNAc(b1-4)]Man(a1-3)[GlcNAc(b1-2)Man(a1-6)]Man(b1-4)GlcNAc(b1-4)GlcNAc
# How it was run: as §1
# [24] = target: GlcNAc(b1-2)[GlcNAc(b1-4)]Man(a1-3)[GlcNAc(b1-4)][GlcNAc(b1-2)Man(a1-6)]Man(b1-4)GlcNAc(b1-4)GlcNAc
# How it was run: as §1
# [25] = target: GlcNAc(b1-3)Gal(b1-4)GlcNAc(b1-3)Gal(b1-4)GlcNAc(b1-2)Man(a1-3)[GlcNAc(b1-3)Gal(b1-4)GlcNAc(b1-3)Gal(b1-4)GlcNAc(b1-2)Man(a1-6)]Man(b1-4)GlcNAc(b1-4)GlcNAc
# How it was run: as §1
# [26] = target: GlcNAc(b1-4)Gal(b1-4)GlcNAc
# How it was run: as §1
# [27] = target: Man(a1-3)[Man(a1-6)]Man(b1-4)GlcNAc(b1-4)[Fuc(a1-6)]GlcNAc
# How it was run: as §1
# [28] = target: Neu5Ac(a2-3)Gal(b1-3)GlcNAc(b1-3)GalNAc
# How it was run: as §1
# [29] = target: Neu5Ac(a2-3)Gal(b1-4)GlcNAc(b1-2)[Neu5Ac(a2-3)Gal(b1-4)GlcNAc(b1-6)]Man(a1-6)[Neu5Ac(a2-3)Gal(b1-4)GlcNAc(b1-2)Man(a1-3)]Man(b1-4)GlcNAc(b1-4)GlcNAc
# How it was run: as §1
# [30] = target: Neu5Ac(a2-3)Gal(b1-4)GlcNAc(b1-3)Gal
# How it was run: as §1
# [31] = target: Neu5Ac(a2-3)Gal(b1-4)GlcNAc(b1-3)[Neu5Ac(a2-3)Gal(b1-4)GlcNAc(b1-6)]GalNAc
# How it was run: as §1
# [32] = target: Neu5Ac(a2-3)Gal(b1-4)[Fuc(a1-3)]GlcNAc(b1-3)GalNAc
# How it was run: as §1
# [33] = target: Neu5Ac(a2-3)Gal(b1-4)[Fuc(a1-3)]GlcNAc(b1-6)[Neu5Ac(a2-3)Gal(b1-3)]GalNAc
# How it was run: as §1
# [34] = target: Neu5Ac(a2-6)Gal(b1-4)GlcNAc(b1-3)Gal(b1-4)GlcNAc
# How it was run: as §1
# [35] = target: Neu5Ac(a2-6)Gal(b1-4)GlcNAc(b1-3)Gal(b1-4)GlcNAc(b1-3)[Neu5Ac(a2-6)Gal(b1-4)GlcNAc(b1-3)Gal(b1-4)GlcNAc(b1-6)]GalNAc
# How it was run: as §1
# [36] = target: Neu5Ac(a2-8)Neu5Ac(a2-3)[GalNAc(b1-4)]Gal(b1-4)Glc
# How it was run: as §1
# [37] = target: Neu5Ac(a2-8)Neu5Ac(a2-8)Neu5Ac(a2-3)[Gal(b1-3)GalNAc(b1-4)]Gal(b1-4)Glc
# How it was run: as §1
# [38] = target: Neu5Gc(a2-3)Gal(b1-4)[Fuc(a1-3)]GlcNAc
# How it was run: as §1
binder,measurement,setting,value
B1,glycan array binding signal (z-score),[1],-0.051
same,glycan array binding signal (z-score),[2],0.166
same,glycan array binding signal (z-score),[3],0.395
same,glycan array binding signal (z-score),[4],4.6
same,glycan array binding signal (z-score),Fuc(a1-2)[Gal(a1-3)]Gal,0.984
same,glycan array binding signal (z-score),[5],-0.224
same,glycan array binding signal (z-score),[6],0.627
same,glycan array binding signal (z-score),[7],3.83
same,glycan array binding signal (z-score),[8],-0.179
same,glycan array binding signal (z-score),[9],6.82
same,glycan array binding signal (z-score),[10],1.18
same,glycan array binding signal (z-score),Fuc(a1-4)GlcNAc,1.12
same,glycan array binding signal (z-score),Gal(a1-3)Gal,0.612
same,glycan array binding signal (z-score),Gal(a1-3)Gal(b1-3)GlcNAc,7.36
same,glycan array binding signal (z-score),[11],6.01
same,glycan array binding signal (z-score),Gal(b1-3)GalNAc,0.106
same,glycan array binding signal (z-score),[12],-0.138
same,glycan array binding signal (z-score),[13],-1.03
same,glycan array binding signal (z-score),[14],-0.779
same,glycan array binding signal (z-score),[15],-0.887
same,glycan array binding signal (z-score),[16],1.23
same,glycan array binding signal (z-score),[17],-0.485
same,glycan array binding signal (z-score),[18],0.437
same,glycan array binding signal (z-score),[19],2.68
same,glycan array binding signal (z-score),[20],-0.632
same,glycan array binding signal (z-score),[21],-0.337
same,glycan array binding signal (z-score),GalNAc(b1-3)GlcNAc,0.645
same,glycan array binding signal (z-score),GalNAc(b1-4)GlcNAc,3.23
same,glycan array binding signal (z-score),[22],2.61
same,glycan array binding signal (z-score),[23],1.01
same,glycan array binding signal (z-score),[24],-0.932
same,glycan array binding signal (z-score),[25],1.14
same,glycan array binding signal (z-score),[26],2.53
same,glycan array binding signal (z-score),[27],-0.202
same,glycan array binding signal (z-score),[28],-0.553
same,glycan array binding signal (z-score),[29],-0.601
same,glycan array binding signal (z-score),[30],-0.951
same,glycan array binding signal (z-score),[31],-1.2
same,glycan array binding signal (z-score),[32],3.17
same,glycan array binding signal (z-score),[33],2.76
same,glycan array binding signal (z-score),[34],-0.877
same,glycan array binding signal (z-score),[35],-0.602
same,glycan array binding signal (z-score),[36],-0.388
same,glycan array binding signal (z-score),[37],0.125
same,glycan array binding signal (z-score),[38],-0.203

# — the supplement of paper PMC8728848
